KB-V1 MDR tox: kills drug-selected multidrug resistant KB-V1 cells | actives 3.4% (n = 400,000) | AID 1347076 | KB-V1 MDR cells viability, CellTiter-Glo, 72 h | Potency, µM (doses to about 46.1 µM), usual class: cytotoxic; further: nearly all actives have a fitted effect of over 60% in size
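Cells of the MDR subline KB-V1 are plated, dosed with compound at multiple concentrations, and incubated 72 h at 37 degrees C; CellTiter-Glo is then added and luminescence read after 10 min.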
TDP1 cell noCPT: qHTS for Inhibitors of human tyrosyl-DNA phosphodiesterase 1 (TDP1): qHTS in cells in absence of CPT | AID 686978, 2013 | Potency, µM (titrated, usually from 46.2 µM), for the others: top-dose activity change, negative = growth inhibition, actives largely listed as inhibitors | DT40 Tdp1-/- hTDP1 cells, no CPT, ATP luminescence, 48 h | actives 15% (n = 420,000); further: nearly all actives have a fitted effect of over 55% in size
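No-CPT arm: Tdp1-/-;hTDP1 DT40 cells (400/well) plus compounds, incubated ≥48 hr at 37 °C. Readout CellTiter-Glo luminescence.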
HT1080 IDH1KD tx: toxicity to HT-1080 IDH1 knockdown cells (counter line); actives 2% (n = 360,000); Potency, µM (series often up to 46.1 µM), for the others: at the highest dose activity, negative = toxicity, actives largely listed as cytotoxic; HT-1080 IDH1 knockdown viability, ATP luminescence, 48 h;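 further: 0% = DMSO wells and -100% = cell-free medium wells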
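After a 2 h attachment period, IDH1KD HT-1080 cells took pin-transferred compound for 48 h at 37 °C; ATP-based luminescence after 10 min room-temperature reagent incubation reported viability.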
KB-3-1 cytotox: KB-3-1 parental cell cytotoxicity | KB-3-1 viability, CellTiter-Glo ATP luminescence, 72 h | Potency, µM (series often up to 46.1 µM), hits mostly cytotoxic | AID 1347075 | actives 1.4% (n = 400,000); further: nearly all actives have a fitted effect of over 60% in size
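Parental KB-3-1 adenocarcinoma cells in phenol-red-free DMEM with 10% FBS were pin-treated with compounds at several concentrations, incubated 72 h at 37 °C, and viability read by CellTiter-Glo luminescence; concentration-effect curves were fitted after normalization.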
TDP1 cell CPT: growth inhibition of DT40 Tdp1-/-;hTDP1 cells with camptothecin (screen for TDP1 inhibitors); chicken DT40 Tdp1-/-;hTDP1 cells + 20 nM CPT, ATP luminescence, 48 h; Potency, µM (highest dose often 46.2 µM), without a hit: at the highest dose activity change, negative = growth inhibition, hits mostly inhibitors; actives 12% (n = 420,000); further: nearly all actives have a fitted effect of over 55% in size
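Chicken DT40 Tdp1-/- cells complemented with human TDP1, 400 cells/well, exposed to compounds plus 20 nM camptothecin for at least 48 h at 37 C; viability read as ATP content by CellTiter-Glo luminescence.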
HT1080-NT tox: kills 2HG-producing HT-1080-NT fibrosarcoma cells | actives 1.6% (n = 360,000) | HT-1080-NT fibrosarcoma viability, CellTiter-Glo ATP luminescence, 48 h | Potency, µM (titrated, usually from 46.1 µM), inactives show at the highest dose activity, negative = less viability, usual class: cytotoxic;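 further: NT is the 2HG producing partner of a matched IDH1 knockdown line; 0% = DMSO-treated cells and -100% = media-only wells without cells; nearly all actives have a fitted effect of over 55% in size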
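Compounds were tested in concentration-response format on HT-1080-NT cells for 48 hours at 37 degrees C. Cell viability came from CellTiter-Glo luminescence; curves were classified by r2, response magnitude and activity.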
Active calls of the source: *; i = inactive; ? = inconclusive; / = not tested or not shown. Compounds with a hit are over-represented: about 19% of the library has one in this group of screens. The call rests on the fitted dose curve; in most records, active means well fitted curve in the direction sought with a large enough effect; inconclusive means small, poorly fitted or top-dose-only effect, or another doubt; inactive means no such curve, though single readings can be large; an effect the other way counts as inactive or inconclusive. Unless noted, on the % scale 0 is the no-effect control and ±100 the full control effect; potency means the concentration at half of the fitted maximal effect.

SMILES	KB-V1 MDR tox	TDP1 cell noCPT	HT1080 IDH1KD tx	KB-3-1 cytotox	TDP1 cell CPT	HT1080-NT tox
Cn1c(N2CCOCC2)c(/C=N/OC(=O)c2cccnc2Cl)c2ccccc21	i	?	8%	i	?	-16%
CCN1CCc2nc3sc(C(=O)c4ccccc4)c(N)c3cc2C1	?	3.7µM*	/	8.2µM*	2.6µM*	/
Cc1ccc(S(=O)(=O)N2C[C@]3(O)C[C@@H]4C(=O)N(c5ccccc5)C(=O)[C@@H]4C[C@]3(OC(=O)NC3CCCC3)C2)cc1	i	21µM*	1%	i	?	11%
CCOc1ncccc1C(=O)Nc1cccc(C(=O)Nc2cccc(S(=O)(=O)CCO)c2)c1	i	7.3µM*	-3%	i	?	0%
COc1cccc2sc3cc(NCc4ccc(C)o4)ccc3c(=O)c12	i	-29%	0%	i	?	-10%
Cc1cc(-n2c(C)cc(C(=O)CN3C(=O)NC4(CCCCCC4)C3=O)c2C)no1	?	?	-3%	i	-25%	-18%
CC(=O)c1cc2cccc(OC3(C)CCN(Cc4ccc5ccccc5c4)C3)c2o1 (configuration not stated)	i	?	?	i	18µM*	-30%
O=C(N/N=C/c1cn(CCOc2ccccc2)c2ccccc12)c1ccncc1	i	-7%	1%	i	1%	11%
Cc1ccc(OCC(O)Cn2c3ccccc3c3ccccc32)cc1 (configuration not stated)	?	13µM*	?	i	?	?
Cc1cc2c3c(c1)C1(C(=O)N3C(C)(C)CC2C)C(C#N)=C(N)Oc2n[nH]c(C)c21 (configuration not stated)	i	?	?	?	?	?
CC(=O)Nc1ccccc1-c1cccc2nccn12	i	-2%	13%	i	-1%	5%
Cc1ccc(S(=O)(=O)Cc2ccc(C(=O)N3CCN(c4cc(C)ccc4C)CC3)o2)cc1	18µM*	12µM*	5%	?	15µM*	13%
CC1=C(C(=O)OCc2ccc(C)cc2)C(c2ccccc2C(F)(F)F)CC(=O)N1 (configuration not stated)	?	21µM*	/	i	23µM*	/
COC(=O)[C@]12CCCCC=C1N(CCc1ccc(OC)c(OC)c1)C(=O)[C@H](CC(=O)NCCC(C)C)C2	?	?	-13%	i	?	-14%
O=C(Nc1ccccc1)C1=C(c2ccccc2)S(=O)(=O)CCS1(=O)=O	i	0.026µM*	3.3µM*	?	0.058µM*	23µM*
CCOc1cc(CNCCCN2CCOCC2)ccc1OCC(=O)Nc1cccc2ccccc12	i	3.7µM*	11µM*	i	23µM*	10µM*
CCN(c1cccc(C)c1)S(=O)(=O)c1ccc2c(c1)CCN2C(C)=O	23µM*	16µM*	?	?	?	?
Brc1ccc2ncc3ccccc3c2c1	i	?	3%	i	?	10%
CCOC(=O)c1[nH]c2c(c1Cc1ccccc1OC)C(=O)CC(c1ccccc1)C2 (configuration not stated)	i	?	/	i	?	/
O=C(NC1CCCCC1)C(c1ccc(-c2ccccc2)cc1)n1c(=O)c(-c2ccco2)nc2ccccc21 (configuration not stated)	i	15µM*	?	i	?	?
Cc1ccc(-c2nc(N)sc2-c2ccc(C)cc2)cc1	?	16µM*	?	?	?	?
CCn1c(SCC(=O)Nc2ccc(OC)cc2)nc2nc3c(cc2c1=O)CCCC3	i	23µM*	-15%	i	?	-13%

High-throughput results as filed in PubChem BioAssay.
